Test [1] has as its target Bile acid receptor (Homo sapiens) (UniProt Q96RI1). Put plainly: ATG_IR1_CIS: Attagene CIS-FACTORIAL HepG2 Assay for human Nuclear Receptor Subfamily 1 Group H Member 4 (NR1H4), IR1 submotif (AID 2282946). As to conditions: IR1 reporter transcription, actives raise or lower the signal. Put shortly: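 Readout: reporter transcript levels by RT-PCR with fluorescent capillary electrophoresis, from HepG2 cells transiently transfected with multiplexed cis-regulated reporters and dosed 24 h. Gain- or loss-of-signal fitted versus DMSO negative control.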

The nature of test [2]: ATG_GRE_CIS: Attagene CIS-FACTORIAL HepG2 Assay for human Glucocorticoid Response Elements (GRE) (AID 2282947). As to conditions: HepG2 GRE cis-reporter, Attagene multiplex mRNA; actives raise or lower the signal. The method, boiled down:
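Cells (HepG2) bearing transfected cis-promoter reporter transcription units were treated with chemical for 24 hours. Reporter mRNA was measured via RT-PCR with capillary electrophoresis, and activity was fitted in both directions relative to DMSO.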

Test [3] can be described thus: ATG_ISRE_CIS: Attagene CIS-FACTORIAL HepG2 Assay for human Interferon Regulatory Factor 1 (IRF1) binding to an Interferon-Stimulated Response Element (ISRE) (AID 2282948). As to conditions: HepG2 ISRE cis-reporter (Attagene), mRNA transcription readout; actives raise or lower the signal. Put shortly: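 Multiplexed mRNA reporter readout in human liver HepG2 cells: cis-element-driven reporters transfected, compound added for 24 h, transcripts amplified, fluorescently labelled and sized by capillary electrophoresis; curve fitting bidirectional against DMSO.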

The nature of test [4]: ATG_M_32_CIS: Attagene CIS-FACTORIAL HepG2 Assay for M32 Transcription Factor (Internal Marker) (AID 2282949).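 Also: background control marker of the multiplexed CIS panel rather than a real target.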 As to conditions: HepG2 Attagene cis-factorial M32 reporter, mRNA; actives raise or lower the signal. Put shortly:
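HepG2 human liver cells transiently transfected with cis-promoter-driven multiple reporter transcription units, dosed 24 h. Reporter mRNA quantified by RT-PCR, FAM-labelled primer extension, HpaI digest and capillary electrophoresis; bidirectional fit versus DMSO baseline.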

Test [5] can be described thus: ATG_M_06_CIS: Attagene CIS-FACTORIAL HepG2 Assay for M06 Transcription Factor (Internal Marker) (AID 2282950). As to conditions: HepG2 Attagene CIS-FACTORIAL M06 internal marker reporter; actives raise or lower the signal. The method, boiled down:
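Fluorescence-labelled RT-PCR products from cis-promoter reporter units, cut with HpaI and resolved by capillary electrophoresis, give the signal. Cells are human HepG2, dosed for 24 h. Serves as background control, fitted relative to DMSO.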

The target in test [6] is Hypoxia-inducible factor 1-alpha (Homo sapiens) (UniProt Q16665). Put plainly: ATG_HIF1a_CIS: Attagene CIS-FACTORIAL HepG2 Assay for human Hypoxia Inducible Factor 1 (HIF1A) (AID 2282951). The conditions noted are these: HepG2 Attagene cis-factorial HIF1a reporter transcription; actives raise or lower the signal. Put shortly: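 Measures endogenous transcription-factor activity through cis-regulated reporter mRNA in HepG2. Cells dosed 24 h; transcripts quantified by RT-PCR with 6-FAM-labelled products separated by capillary electrophoresis; DMSO serves as negative control.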

Test [7] addresses Hepatocyte nuclear factor 6 (Homo sapiens) (UniProt Q9UBC0). Put plainly: ATG_HNF6_CIS: Attagene CIS-FACTORIAL HepG2 Assay for human Hepatocyte Nuclear Factor 6 (HNF6) (AID 2282952). As to conditions: HepG2 Attagene cis-factorial HNF6 reporter transcription; actives raise or lower the signal. The method, boiled down: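 Twenty-four-hour chemical treatment of reporter-transfected HepG2 cells precedes RNA isolation, DNase-treated reverse transcription and PCR of reporter sequences. Labelled fragments are sized by capillary electrophoresis and fitted bidirectionally versus DMSO.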

The target in test [8] is Heat shock factor protein 1 (Homo sapiens) (UniProt Q00613). Put plainly: ATG_HSE_CIS: Attagene CIS-FACTORIAL HepG2 Assay for human Heat Shock Transcription Factor 1 (HSE) (AID 2282953). The conditions noted are these: HepG2 HSE cis-reporter, Attagene RNA transcription; actives raise or lower the signal. The method, boiled down: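 After a 24 h incubation with test chemical, transfected HepG2 cells were harvested for RNA; reporter transcripts were measured by RT-PCR and capillary electrophoresis. Values reflect gain or loss of signal relative to DMSO.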

A short description of test [9]: ATG_MRE_CIS: Attagene CIS-FACTORIAL HepG2 Assay for human Metal Responsive Element (MRE) (AID 2282954). As to conditions: HepG2 MRE cis-reporter transcription, Attagene multiplex; actives raise or lower the signal. Put shortly: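 Cells were transfected with cis-promoter reporter transcription units, then dosed for 24 h. RNA was reverse-transcribed, amplified, fluorescently labelled and resolved by capillary electrophoresis, and activity was fitted in both directions relative to DMSO.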

Test [10] is described as follows: ATG_PBREM_CIS: Attagene CIS-FACTORIAL HepG2 Assay for human Phenobarbital-responsive Enhancer Module (PBREM) (AID 2282955). As to conditions: HepG2 PBREM cis-reporter, Attagene multiplexed transcription; actives raise or lower the signal. Put shortly: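 Fluorescence of labelled reporter cDNA fragments, resolved by capillary electrophoresis, gives mRNA induction in transfected HepG2 cells treated for 24 h; DMSO serves as negative control and baseline.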

For test [11], the target named is Paired box protein Pax-6 (Homo sapiens) (UniProt P26367). Put plainly: ATG_Pax6_CIS: Attagene CIS-FACTORIAL HepG2 Assay for human Paired Box 6 (PAX6) (AID 2282956). As to conditions: HepG2 CIS-FACTORIAL PAX6 reporter transcription, RNA readout; actives raise or lower the signal. The method, boiled down: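 Fluorescent RT-PCR products separated by capillary electrophoresis report PAX6-linked promoter mRNA in HepG2 cells 24 h post-dose. Curves fitted bidirectionally, DMSO as negative control.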

Test [12] can be described thus: ATG_PXRE_CIS: Attagene CIS-FACTORIAL HepG2 Assay for human Pregnane X Receptor Element (PXRE) (AID 2282957). As to conditions: HepG2 Attagene CIS-FACTORIAL PXRE reporter, mRNA; actives raise or lower the signal. Put shortly: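 Bidirectional activity, baselined to DMSO, derived from reporter mRNA fluorescence (RT-PCR plus capillary electrophoresis) in HepG2 cells bearing cis-promoter reporter units, 24 h exposure.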

Test [13] is described as follows: ATG_PPRE_CIS: Attagene CIS-FACTORIAL HepG2 Assay for human Peroxisome Proliferator-activated Response Element (PPRE) (AID 2282958). The conditions noted are these: HepG2 PPRE cis-element reporter, Attagene transcription factor profiling; actives raise or lower the signal. Put shortly:
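Cells are first transfected transiently with the multiplexed reporter library, then dosed for 24 h. Total RNA is reverse-transcribed, amplified, fluorescently end-labeled and HpaI-cut before capillary electrophoresis; activity is fitted bidirectionally against DMSO controls.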

A short description of test [14]: ATG_Sox_CIS: Attagene CIS-FACTORIAL HepG2 Assay for human SRY-box transcription factor (SOX) (AID 2282960). The conditions noted are these: HepG2 Attagene cis-factorial SOX reporter, mRNA; actives raise or lower the signal. The method, boiled down: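 Transient MRTU transfection of HepG2; 24 h compound incubation; TriZol RNA, oligo(dT) RT, PCR, 6-FAM primer extension, HpaI cut, CE. Bidirectional fit, DMSO = baseline.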

The target in test [15] is Transcription factor Sp1 (Homo sapiens) (UniProt P08047). Put plainly: ATG_Sp1_CIS: Attagene CIS-FACTORIAL HepG2 Assay for human Specificity Protein 1 (Sp1) (AID 2282961). The conditions noted are these: HepG2 Sp1 cis-reporter transcription, actives raise or lower the signal. The method, boiled down:
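Endogenous Sp1 activity was gauged in human liver HepG2 cells bearing transfected reporter units under a cis-regulating promoter. After 24 h dosing, reporter mRNA was quantified by RT-PCR with capillary electrophoresis, and activity fitted bidirectionally versus DMSO.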

A short description of test [16]: ATG_SREBP_CIS: Attagene CIS-FACTORIAL HepG2 Assay for human Sterol Regulatory Element Binding (SREBP) (AID 2282962). The conditions noted are these: HepG2 Attagene cis-factorial SREBP reporter, mRNA; actives raise or lower the signal. Put shortly: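 Endogenous factor activity is measured in HepG2 through multiplexed reporter units under cis-element control. Following a 24 h incubation, reporter transcripts are reverse-transcribed, PCR-amplified and sized by capillary electrophoresis; activity is fitted in both directions relative to DMSO.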

Test [17] has as its target Signal transducer and activator of transcription 3 (Homo sapiens) (UniProt P40763). Put plainly: ATG_STAT3_CIS: Attagene CIS-FACTORIAL HepG2 Assay for human Signal Transducer and Activator of Transcription 3 (STAT3) (AID 2282963). The conditions noted are these: HepG2, Attagene cis-factorial STAT3 reporter transcription; actives raise or lower the signal. The method, boiled down:
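HepG2, MRTU-transfected, 24 h dosing. RNA → RT → PCR → FAM label → HpaI → CE. Bidirectional fit vs DMSO.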

Test [18] is described as follows: ATG_TCF_b_cat_CIS: Attagene CIS-FACTORIAL HepG2 Assay for human T-Cell-Factor with beta-catenin (TCF/b-cat) (AID 2282965). The conditions noted are these: HepG2 TCF/beta-catenin cis-reporter transcription, actives raise or lower the signal. The method, boiled down:
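Using capillary electrophoresis as the read-out, labelled reporter cDNA fragments from transiently transfected HepG2 were sized and quantified. Exposure lasted 24 hours; activity in either direction was referenced to DMSO.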

The nature of test [19]: ATG_TA_CIS: Attagene CIS-FACTORIAL HepG2 Assay for human TA Basal Promoter (AID 2282964). The conditions noted are these: HepG2 Attagene CIS-factorial TA basal promoter reporter; actives raise or lower the signal. Put shortly: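 Multiplexed mRNA reporter assay, HepG2, 24 h. Reporter cDNA amplified, 6-FAM primer-extended, HpaI-cut, CE-sized; DMSO = negative control and baseline.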

Several values for one entry are separate records, joined by “and”; a condition that tells them apart may be missing. Equal values may be shown once. Where a structure was tested more than once in an assay, its records may differ in their call. Activity calls are given as the source filed them. The calls were made as follows: active = hit-call score of the fitted dose curve at least 0.9, where 1 is the maximum; inactive = score below 0.9.

Paired box protein Pax-6 (Homo sapiens), sequence (P26367 whole entry, looked up): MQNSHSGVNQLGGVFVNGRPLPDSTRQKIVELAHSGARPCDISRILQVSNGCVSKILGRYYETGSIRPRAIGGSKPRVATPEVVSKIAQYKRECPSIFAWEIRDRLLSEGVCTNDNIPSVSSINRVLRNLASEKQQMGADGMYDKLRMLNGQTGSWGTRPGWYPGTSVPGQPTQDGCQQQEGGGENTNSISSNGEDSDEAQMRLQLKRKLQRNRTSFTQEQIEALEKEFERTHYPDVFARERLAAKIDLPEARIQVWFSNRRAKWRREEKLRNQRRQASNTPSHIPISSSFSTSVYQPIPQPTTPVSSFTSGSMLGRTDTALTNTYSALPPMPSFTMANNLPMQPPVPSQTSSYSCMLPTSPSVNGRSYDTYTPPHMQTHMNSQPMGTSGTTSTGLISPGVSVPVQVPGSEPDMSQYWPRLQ
Transcription factor Sp1 (Homo sapiens), sequence (P08047 whole entry, looked up): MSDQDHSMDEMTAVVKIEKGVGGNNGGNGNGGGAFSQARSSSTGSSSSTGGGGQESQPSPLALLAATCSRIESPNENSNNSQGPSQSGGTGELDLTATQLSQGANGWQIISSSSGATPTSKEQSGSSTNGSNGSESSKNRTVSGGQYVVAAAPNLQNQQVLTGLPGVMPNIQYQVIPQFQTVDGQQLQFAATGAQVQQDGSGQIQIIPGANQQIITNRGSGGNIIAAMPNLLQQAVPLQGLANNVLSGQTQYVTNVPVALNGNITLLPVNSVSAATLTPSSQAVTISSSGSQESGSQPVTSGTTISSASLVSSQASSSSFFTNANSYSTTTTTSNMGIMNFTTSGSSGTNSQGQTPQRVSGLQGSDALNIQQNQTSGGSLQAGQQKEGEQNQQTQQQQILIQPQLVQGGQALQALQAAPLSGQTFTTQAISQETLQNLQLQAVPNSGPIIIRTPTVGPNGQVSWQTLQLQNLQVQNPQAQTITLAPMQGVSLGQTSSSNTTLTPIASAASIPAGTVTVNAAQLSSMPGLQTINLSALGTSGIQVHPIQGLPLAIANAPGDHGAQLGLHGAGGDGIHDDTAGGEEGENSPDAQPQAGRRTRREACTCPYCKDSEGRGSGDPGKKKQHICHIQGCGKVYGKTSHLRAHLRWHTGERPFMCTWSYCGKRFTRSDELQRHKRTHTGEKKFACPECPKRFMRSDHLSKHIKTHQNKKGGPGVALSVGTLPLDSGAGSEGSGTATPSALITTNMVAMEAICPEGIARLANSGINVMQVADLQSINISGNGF
Signal transducer and activator of transcription 3 (Homo sapiens), sequence (P40763 whole entry, looked up): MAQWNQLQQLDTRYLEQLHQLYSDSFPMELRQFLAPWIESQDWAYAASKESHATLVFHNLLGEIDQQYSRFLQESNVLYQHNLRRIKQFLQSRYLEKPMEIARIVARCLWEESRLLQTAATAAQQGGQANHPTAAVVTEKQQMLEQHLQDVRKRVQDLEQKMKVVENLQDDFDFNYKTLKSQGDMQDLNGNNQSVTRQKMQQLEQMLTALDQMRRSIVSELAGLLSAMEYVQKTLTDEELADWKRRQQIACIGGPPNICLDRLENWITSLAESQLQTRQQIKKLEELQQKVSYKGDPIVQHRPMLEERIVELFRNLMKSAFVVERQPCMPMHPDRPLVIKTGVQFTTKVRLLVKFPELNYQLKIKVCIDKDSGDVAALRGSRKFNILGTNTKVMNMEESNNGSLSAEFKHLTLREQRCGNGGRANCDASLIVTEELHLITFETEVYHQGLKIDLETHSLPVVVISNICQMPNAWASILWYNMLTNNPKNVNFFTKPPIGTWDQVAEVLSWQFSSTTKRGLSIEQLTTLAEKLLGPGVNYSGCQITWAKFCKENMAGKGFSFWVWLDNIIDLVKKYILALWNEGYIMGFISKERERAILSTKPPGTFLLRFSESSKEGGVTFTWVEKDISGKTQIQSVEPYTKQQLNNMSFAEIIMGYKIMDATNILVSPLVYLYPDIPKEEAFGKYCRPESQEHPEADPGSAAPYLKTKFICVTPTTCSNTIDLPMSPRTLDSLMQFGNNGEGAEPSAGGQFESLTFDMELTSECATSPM
Hypoxia-inducible factor 1-alpha (Homo sapiens), sequence (Q16665 whole entry, looked up): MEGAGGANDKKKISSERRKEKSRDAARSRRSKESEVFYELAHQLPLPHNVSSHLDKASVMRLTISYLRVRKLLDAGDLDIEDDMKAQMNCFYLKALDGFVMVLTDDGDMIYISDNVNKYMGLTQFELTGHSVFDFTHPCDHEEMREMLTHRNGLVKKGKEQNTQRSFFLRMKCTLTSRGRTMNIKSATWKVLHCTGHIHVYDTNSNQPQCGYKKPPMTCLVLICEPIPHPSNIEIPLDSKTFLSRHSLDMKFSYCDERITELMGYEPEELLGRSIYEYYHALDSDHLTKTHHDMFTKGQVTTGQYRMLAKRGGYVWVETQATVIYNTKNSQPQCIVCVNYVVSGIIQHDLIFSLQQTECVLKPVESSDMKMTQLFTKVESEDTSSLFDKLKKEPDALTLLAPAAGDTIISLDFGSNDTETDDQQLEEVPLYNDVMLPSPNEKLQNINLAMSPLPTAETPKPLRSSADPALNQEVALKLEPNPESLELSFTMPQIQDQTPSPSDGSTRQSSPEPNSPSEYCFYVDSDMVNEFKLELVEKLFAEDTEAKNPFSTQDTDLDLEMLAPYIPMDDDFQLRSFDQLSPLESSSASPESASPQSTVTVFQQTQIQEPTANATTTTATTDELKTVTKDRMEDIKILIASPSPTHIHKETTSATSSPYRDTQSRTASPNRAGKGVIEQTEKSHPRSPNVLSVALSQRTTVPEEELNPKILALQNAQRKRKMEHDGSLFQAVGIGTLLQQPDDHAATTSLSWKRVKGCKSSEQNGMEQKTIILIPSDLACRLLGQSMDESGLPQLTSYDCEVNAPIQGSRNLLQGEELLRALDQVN
Hepatocyte nuclear factor 6 (Homo sapiens), sequence (Q9UBC0 whole entry, looked up, the tested form may be a part): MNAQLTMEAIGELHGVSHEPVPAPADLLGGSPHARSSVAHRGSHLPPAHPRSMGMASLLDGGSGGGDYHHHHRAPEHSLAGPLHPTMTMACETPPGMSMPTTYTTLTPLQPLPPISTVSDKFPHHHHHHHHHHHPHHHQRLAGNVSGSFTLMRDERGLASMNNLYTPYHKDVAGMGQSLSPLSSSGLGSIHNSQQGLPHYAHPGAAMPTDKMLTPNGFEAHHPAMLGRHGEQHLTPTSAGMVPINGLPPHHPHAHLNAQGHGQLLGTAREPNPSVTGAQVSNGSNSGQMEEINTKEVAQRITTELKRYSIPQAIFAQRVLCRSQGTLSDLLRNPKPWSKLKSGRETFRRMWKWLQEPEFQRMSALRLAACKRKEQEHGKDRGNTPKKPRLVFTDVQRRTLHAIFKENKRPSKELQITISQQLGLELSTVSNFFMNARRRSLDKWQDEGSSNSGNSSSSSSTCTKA
Heat shock factor protein 1 (Homo sapiens), sequence (Q00613 whole entry, looked up): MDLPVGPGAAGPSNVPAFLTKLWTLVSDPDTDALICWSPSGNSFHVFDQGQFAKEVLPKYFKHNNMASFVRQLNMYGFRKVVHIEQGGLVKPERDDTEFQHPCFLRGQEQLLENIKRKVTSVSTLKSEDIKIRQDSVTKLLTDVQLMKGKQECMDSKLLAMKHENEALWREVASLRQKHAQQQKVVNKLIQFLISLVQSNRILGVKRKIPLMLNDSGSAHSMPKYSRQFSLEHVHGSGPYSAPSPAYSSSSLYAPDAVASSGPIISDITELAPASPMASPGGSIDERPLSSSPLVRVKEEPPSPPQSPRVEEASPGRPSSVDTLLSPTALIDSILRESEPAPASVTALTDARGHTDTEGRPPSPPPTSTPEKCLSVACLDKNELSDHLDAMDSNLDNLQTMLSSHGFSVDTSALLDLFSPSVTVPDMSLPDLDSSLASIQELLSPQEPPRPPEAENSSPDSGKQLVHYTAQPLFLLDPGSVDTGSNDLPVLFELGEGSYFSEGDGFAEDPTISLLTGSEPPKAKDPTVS
Bile acid receptor (Homo sapiens), sequence (Q96RI1 whole entry, looked up): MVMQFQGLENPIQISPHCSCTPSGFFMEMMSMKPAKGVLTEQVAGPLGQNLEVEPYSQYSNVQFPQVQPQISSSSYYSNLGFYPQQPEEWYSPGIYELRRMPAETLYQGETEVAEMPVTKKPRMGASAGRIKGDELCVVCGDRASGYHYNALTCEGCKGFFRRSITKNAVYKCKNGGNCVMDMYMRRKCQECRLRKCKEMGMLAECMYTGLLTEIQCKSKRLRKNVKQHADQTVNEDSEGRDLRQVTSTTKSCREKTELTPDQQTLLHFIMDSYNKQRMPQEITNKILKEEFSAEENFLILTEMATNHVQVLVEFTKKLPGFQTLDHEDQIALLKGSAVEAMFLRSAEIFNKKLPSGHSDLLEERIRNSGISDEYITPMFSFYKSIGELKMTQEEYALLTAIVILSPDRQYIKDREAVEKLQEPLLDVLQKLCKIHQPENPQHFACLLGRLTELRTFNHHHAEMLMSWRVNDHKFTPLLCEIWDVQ

Take `O=C(Nc1ccc(Cl)cc1)Nc1ccc(Cl)c(Cl)c1`: the outcome in [1], in [2], in test [4], in test [5], in test [6] and in test [7] was inactive. Further, the result in [8], in [9], in [10], in [11], in test [13] and in test [14] was inactive. Further, the call in [15], in [16], in [17] and in test [18] was inactive. Besides, the concentration at half-maximal activity (AC50) in test [3] was 5.89 µM (active); in test [12], 2.12 µM (active).

As for `O=c1c(-c2ccc(O)cc2)coc2cc(O)cc(O)c12`, the AC50 in test [1] was 10.4 µM (active) and 10.6 µM (active); in test [9] it was 81.4 µM (active) and 137 µM (active); in test [10], 43.7 µM (active); in [12], 27.9 µM (active); in [13], 14.7 µM (active) and 66.3 µM (active) and 50 µM (active); in test [15], 58.4 µM (active) and 80.7 µM (active). In addition, the AC50 in [16] was 28.2 µM (active) [middle of 4 runs]. Also, the outcome in test [1], in test [2], in test [3], in test [4], in [5] and in test [6] was inactive. Moreover, the result in [7], in test [8], in [9], in test [10], in test [11] and in test [12] was inactive. Also, the call in [13], in test [14], in test [15], in test [17] and in test [19] was inactive.

Regarding `CC(C)(c1cc(Br)c(O)c(Br)c1)c1cc(Br)c(O)c(Br)c1`, the concentration at half-maximal activity (AC50) in [1] was 16.3 µM (active); in test [3], 44.8 µM (active); in test [8] it was 49.8 µM (active) and 49.3 µM (active); in test [9], 46.7 µM (active) and 48.6 µM (active); in [11], 46 µM (active) and 42.9 µM (active); in [12], 7.93 µM (active) and 8.01 µM (active). The AC50 in test [14] was 41.4 µM (active) and 43.4 µM (active); in test [15] it was 39.3 µM (active) and 31.9 µM (active); in test [16] it was 31.7 µM (active) and 23 µM (active); in test [19], 23.2 µM (active). In addition, the compound was called inactive in [1], in test [2], in test [3], in [4], in test [5] and in test [7]. Also, the result in [10], in [17] and in test [19] was inactive.

Broadly, the AC50 is the concentration giving half of the maximal activity seen.

The record behind these values is PubChem BioAssay (EPA / NIEHS).
